Screens (PubChem BioAssay)
In the library only some 19% were active in any assay of this set; here they are far more common.
TDP1 cell noCPT: qHTS for Inhibitors of human tyrosyl-DNA phosphodiesterase 1 (TDP1): qHTS in cells in absence of CPT; Potency, µM (top dose mostly 46.2 µM), without a hit: at the highest dose activity change, negative = growth inhibition, most hits filed as inhibitors; DT40 Tdp1-/- hTDP1 cells, no CPT, ATP luminescence, 48 h; 15% of 420,000 active; note: potency is the fitted concentration of half-maximal effect; nearly all actives have a fitted effect of over 55% in size
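DT40 Tdp1-/-;hTDP1 cells, no CPT (DMSO vehicle only), 400 cells/well; compounds pin-transferred; ≥48 hr, 37 °C; CellTiter-Glo 30 min RT dark, luminescence read.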
HT1080NT lethal: kills 2HG-producing HT-1080-NT fibrosarcoma cells; HT-1080-NT fibrosarcoma viability, CellTiter-Glo ATP luminescence, 48 h; Potency, µM (titrated, usually from 46.1 µM), for the others: at the top dose activity, negative = less viability, usual class: cytotoxic; 1.6% of 360,000 active; AID 686970;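 note: NT is the 2HG producing partner of a matched IDH1 knockdown line; potency is the fitted concentration of half-maximal effect; 0% = DMSO-treated cells and -100% = media-only wells without cells; nearly all actives have a fitted effect of over 55% in size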
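Toxicity toward the 2HG-producing NT line was scored as %Activity, normalised to DMSO and no-cell wells, from CellTiter-Glo luminescence after 48 hours' treatment.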
uPA surface inh: inhibitors of cell surface uPA generation | cell surface uPA generation assay, qHTS | Potency, µM (series often up to 38.3 µM), for inactives: at the top dose activity change, negative = inhibition, usual class: inhibitors | 0.31% of 330,000 active; active = well fitted inhibition curve with a large enough effect; inconclusive = small, poorly fitted or top-dose-only effect; inactive = no such curve, though single readings can be large or run the other way; tested in mouse RAW 264.7 cells; note: potency is the fitted concentration of half-maximal effect; nearly all actives have a fitted effect of over 55% in size
DT40 TDP1 CPT: DT40-hTDP1 cell growth loss with CPT; chicken DT40 Tdp1-/-;hTDP1 cells + 20 nM CPT, ATP luminescence, 48 h; Potency, µM (doses to about 46.2 µM), inactives show at the highest dose activity change, negative = growth inhibition, hits mostly inhibitors; 12% of 420,000 active; AID 686979; note: potency is the fitted concentration of half-maximal effect; nearly all actives have a fitted effect of over 55% in size
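Chicken DT40 Tdp1-/- cells stably complemented with human TDP1 were seeded at 400 cells/well in medium containing 20 nM camptothecin, exposed to pin-transferred compounds, and grown at 37 °C for at least 48 hr. Viability was read as ATP luminescence.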
IL-1B inflam inh: inflammasome signaling inhibition, IL-1 beta readout. activity change, % at 57.5 µM. THP-1 LPS/ATP IL-1B secretion, AlphaLISA, 16 h; active compounds read low. 4.7% of 360,000 active; in the data active = activity change below about -50%; inconclusive = mostly about -30% to -49%
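Secreted IL-1B measured by AlphaLISA bead assay after 16 h compound exposure of THP-1 cells; compounds (final up to 57.5 uM) added 1 h before LPS (250 ng/mL) and ATP (1.25 mM) stimulation; lower signal means less secretion.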
HT1080 IDH1KD tx: toxicity to HT-1080 IDH1 knockdown cells (counter line); HT-1080 IDH1 knockdown viability, ATP luminescence, 48 h; Potency, µM (top dose mostly 46.1 µM), for inactives: at the top dose activity, negative = toxicity, usual class: cytotoxic; 2% of 360,000 active; AID 686971;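 note: potency is the fitted concentration of half-maximal effect; 0% = DMSO wells and -100% = cell-free medium wells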
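Knockdown cells (IDH1KD HT-1080) received compounds 2 h after plating at 750 cells/well and were kept 48 h at 37 °C in 5% FBS RPMI. A CellTiter-Glo luminescence read gave % activity for curve fitting.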
Active calls of the source: *; ? = inconclusive; . = not tested or not shown; ! = a repeat was not active; [ ] = remark or other dose. Unless noted, calls come from the whole dose curve; as a rule, active = well fitted curve in the direction sought with a large enough effect; inconclusive = small, poorly fitted or top-dose-only effect, or another doubt; inactive = no such curve, though single readings can be large; an effect the other way counts as inactive or inconclusive. Unless noted, % is set by controls: 0 for no effect and ±100 for the full control effect.

SMILES	TDP1 cell noCPT	HT1080NT lethal	uPA surface inh	DT40 TDP1 CPT	IL-1B inflam inh	HT1080 IDH1KD tx
COc1ccc(-n2c(O)c(C(C)=NCc3ccc4c(c3)OCO4)c(=O)[nH]c2=O)cc1	9%	-20%	-1%	1%	-12	1%
O=C(c1cc(-c2ccc(Cl)cc2)n[nH]1)N1CCN(S(=O)(=O)c2ccc(Br)s2)CC1	15µM*	.	.	?	.	.
O=C(CCNC(=O)N1C[C@H]2C[C@@H](C1)c1cccc(=O)n1C2)Nc1ccc(F)cc1	3%	0%	5%	-15%	20	-8%
Cc1ccccc1C1=NCC(=S)Nc2ccc(Cl)cc21	?	8%	-1%	?	67	-2%
O=C(CSCC(=O)NN=Cc1ccccc1O)NN=Cc1ccccc1O	5.8µM*	?	?	5.8µM*	38	21µM*
C=C[C@H]1CN2CCC1C[C@@H]2C(O)c1ccnc2ccccc12 (stereo not given in full)	-1%	.	.	-3%	.	.
CC[C@@H]1CN2CCc3cc(OC)c(OC)cc3[C@@H]2C[C@@H]1C[C@H]1NCCc2cc(OC)c(OC)cc21	0.034µM*	.	.	-74%	.	.
CN(C)CC/C=C1\c2ccccc2Sc2ccc(Cl)cc21	21µM*	21µM*	-10%	24µM*	-57*	?
CCN(C[C@H]1N[C@@](C)(C(=O)OC)[C@H]2C(=O)N(Cc3ccccc3)C(=O)[C@@H]12)S(=O)(=O)c1ccc(C(C)(C)C)cc1	23µM*	-12%	1%	21µM*	-12	-5%
COc1ccc(C(c2nnnn2Cc2ccccc2)N2CCC(n3c(=O)[nH]c4ccccc43)CC2)cc1 (stereo not given)	16µM*	?	.	18µM*	-1	?
O=P1(NCCCl)OCCC(OO)N1CCCl (stereo not given)	-14%	-5%	.	-40%	.	-4%
C[C@@]12CCC(Cl)C[C@H]1CCC1C2CC[C@]2(C)C(=O)CCC12 (stereo not given in full)	20%	.	.	6%	.	.
COC(=O)N1Cc2ccccc2-n2nncc2C1	?	7%	.	?	8	16%
CCC(=NC1CCN(Cc2ccccc2)CC1)c1c(O)[nH]c(=O)[nH]c1=O	-11%	-6%	.	?	12	-11%
O=C(CNC(=O)c1ccco1)OCN1C(=O)c2ccccc2C1=O	?	16%	3%	?	1	13%
C[N+]1([O-])CCC[C@@H]1c1cccnc1 (stereo not given in full)	-19%	.	.	3%	.	.
CC1=C(C)CC2(C(=O)NC(=S)NC2=O)C(C)C1 (stereo not given)	-1%	11%	5%	4%	24	14%
Cc1c(O)cccc1C(=O)N[C@@H](CSc1ccccc1)[C@H](O)CN1C[C@H]2CCCC[C@H]2C[C@H]1C(=O)NC(C)(C)C	23µM*!	13µM*	?	9.2µM*!	?	18µM*
N#CC1=C(N)Oc2c(c(=O)oc3ccccc23)C1c1cccnc1 (stereo not given)	8%	-12%	2%	-18%	6	6%
CCCC(=O)Nc1ccc(N2CCN(CC)CC2)c(Cl)c1	?	2%	15%	3%	15	3%
Cc1ccc2c(c1)CC1(CN2C)C(=O)NC(=O)N(C(C)C)C1=O (stereo not given)	?	19%	-6%	18µM*	59	11%
C=C(C)[C@H]1CN[C@H](C(=O)O)[C@H]1CC(=O)O	21µM*!	?	-9%	?	19	11%
